Screening data as filed in PubChem.
Shiga toxin inh: Shiga toxin inhibition; Vero cells, Shiga toxin protein synthesis inhibition reporter; inhibition, % at 38.7 µM; hit rate 9.2% among 290,000; AID 2315; in the data active = inhibition mostly above about 28%, no sharp cut-off; inactive = mostly below about 43%; note: 0% is about no effect
FMDV inh: foot and mouth disease virus antiviral activity; FMDV antiviral cell-based qHTS; Potency, µM (highest dose often 57.9 µM), for the others: at the top dose activity change, negative = inhibition, most hits filed as inhibitors; hit rate 1.2% among 410,000; calls by dose curve; tested in HEK293T cells; note: read-out not given here; potency is the fitted concentration of half-maximal effect; % is set by controls: 0 for no effect and ±100 for the full control effect; nearly all actives have a fitted effect of over 45% in size
Marburg entry inh: inhibitors of Marburg virus binding or cell entry; Marburg virus pseudotyped entry inhibition, cell reporter; hit rate 1.8% among 300,000; AID 540276; Potency, µM (series often up to 37.8 µM), inactives show at the top dose activity change, negative = inhibition, most hits filed as inhibitors; calls by dose curve; tested in HEK293 cells; note: potency is the fitted concentration of half-maximal effect; % is set by controls: 0 for no effect and ±100 for the full control effect
Cycloheximide cs: counter-screen hit for Shiga toxin inhibitors, cycloheximide | cell reporter, cycloheximide protein synthesis inhibition counterscreen | max response, % | hit rate 12% among 300,000; in the data active = max response mostly above about 13%, no sharp cut-off; inactive = mostly below about 14%; note: read at 38.3 µM for the half of the compounds with a filed dose; 0% is about no effect
LASV entry inh: blocks Lassa virus binding to or entry into cells; hit rate 1.2% among 300,000; Potency, µM (doses to about 37.9 µM), for the others: at the top dose activity change, negative = inhibition, most hits filed as inhibitors; Lassa virus pseudotype entry inhibition, cell reporter; calls by dose curve; tested in HEK293 cells; note: potency is the fitted concentration of half-maximal effect; % is set by controls: 0 for no effect and ±100 for the full control effect; nearly all actives have a fitted effect of over 50% in size
HCV inh: inhibitors of hepatitis C virus infection; Huh7.5.1 HCVcc-Cre infection, luciferase reporter, 44 h; Potency, µM (series often up to 41.8 µM), for inactives: at the highest dose activity change, negative = inhibition, most hits filed as inhibitors; hit rate 3.4% among 340,000; AID 651820; active = well fitted inhibition curve with a large enough effect; inconclusive = small, poorly fitted or top-dose-only effect, or another doubt; inactive = no such curve, though single readings can be large or run the other way; note: potency is the fitted concentration of half-maximal effect; % is set by controls: 0 for no effect and ±100 for the full control effect
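Whole-lifecycle infectious HCVcc-Cre system; cells 1,000/well, compound then virus (~0.5 moi) added 4 h after plating, 44 h culture. Luciferase read 15 sec following 15 min substrate incubation, room temp.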
The depositor's hits bear a star; ? = inconclusive; nt = not tested or not shown; [ ] = remark or other dose. An excerpt weighted towards active compounds, which were near 13% of everything screened.

SMILES | Shiga toxin inh | FMDV inh | Marburg entry inh | Cycloheximide cs | LASV entry inh | HCV inh
O=C(c1ccccc1)n1c(=S)nc2ccccn21 | 97* | -65% | ? | 52* | -29% | -23%
CC(C)OCCCNc1ncnc2c1nc1n2CCCC1 | 29 | 18% | 15% | 18* | ? | 12%
Cc1ccc(NNC(=O)c2c(F)cccc2Cl)cc1C | 25 | 31% | -18%[46.1 µM] | 13 | -17%[46.1 µM] | 7%
Cc1ccc(NC(=O)C(=O)Nc2ccc(C)cn2)nc1 | 85* | 19% | ? | 50* | -1%[46.1 µM] | 8%
CC(OC(=O)c1cc2sccc2n1C)C(=O)NCc1cccs1 (configuration not stated) | 21 | nt | ? | 6 | -1% | ?
Cc1ccc(NC(=O)c2ccc(OCc3c(C)noc3C)cc2)nc1 | nt | ? | nt | nt | nt | 11µM*
NNc1nc(-c2ccccc2)cc(-c2ccccc2)n1 | 25 | -5% | nt | -4 | nt | 13µM*
COCCN=C(NS(=O)(=O)c1cccs1)c1ccccc1Cl | nt | 5% | nt | nt | nt | -8%
CCC1(c2ccccc2)NC(=O)N(CC(=O)Nc2cc(S(=O)(=O)N3CCCCC3)ccc2OC(C)C)C1=O (configuration not stated) | nt | -2% | ? | nt | -14% | 10µM*
O=C(Nc1ccc(CN2CCOCC2)cc1)c1ccccc1F | 92* | 39% | -16% | 42* | -2% | 12%
N#CCCn1nnc2ccccc21 | -17 | -15% | 1%[46.1 µM] | 3 | -5% | 14%
CCCCc1cc(=O)oc2cc(C)cc(OCC(=O)N[C@@H](CSCc3ccccc3)C(=O)O)c12 | -2 | -18% | nt | -2 | nt | ?
Cc1c(C(=O)N2CCc3ccccc32)oc2c1C(=O)CC(C)(C)C2 | 69* | 54% | ? | 32* | -12% | ?
Cc1ccc(S(=O)(=O)Nc2cccc(-c3ccc(N4CCCCC4)nn3)c2)s1 | nt | 20% | nt | nt | -12%[46.1 µM] | nt
COc1cc2ccccc2cc1C(=O)Nc1ccc(Cl)cn1 | nt | 26% | nt | 16* | nt | 6%
Cc1cccc(NC(=S)NC(=O)/C=C/c2ccccc2)n1 | 21 | -5% | ? | 11 | 28% | 17%
CCN(C(=O)CSc1nc2ccccc2nc1Cc1cccc(OC)c1)c1cccc(C)c1 | nt | -24% | nt | nt | 7.1µM* | nt
O=C(CSc1nnc(-c2ccco2)o1)Nc1ccccc1Cl | 13 | -14% | nt | 16* | nt | 6%
O=C(OCC(O)CN1CCCCC1)C12CC3CC(CC(C3)C1)C2 (configuration not stated) | 3 | -15% | 4%[46.1 µM] | -1 | 0% | 16%
O=C(NCc1cccc(C(F)(F)F)c1)c1ccc2sc([C@H]3C[C@H](O)[C@@H](CO)O3)nc2c1 | nt | -23% | nt | nt | nt | nt
COc1ccc(NC(=O)COc2ccc(N(C)S(=O)(=O)c3ccc(Cl)cc3)cc2)cc1OC | nt | 10µM* | ? | nt | ? | 0.63µM*
CN(c1cccc(NS(=O)(=O)c2ccccc2)c1)S(C)(=O)=O | 7 | 11% | -3%[46.1 µM] | 0 | 0% | -4%
CCc1cccc2c(C(=O)COC(=O)/C=C/c3ccccc3OC)c[nH]c12 | 20 | 0% | 15% | -1 | 24% | ?
COc1ccc(CC2(CO)CCN(Cc3cnn(-c4ccccc4)c3)CC2)cc1 | 17 | ? | ? | -2 | -5% | ?
COc1ccc(S(=O)(=O)NNc2nc(C)cc(C)n2)cc1[N+](=O)[O-] | 7 | 13% | 1%[46.1 µM] | -1 | 13%[46.1 µM] | 8%
SMILES | Shiga toxin inh | FMDV inh | Marburg entry inh | Cycloheximide cs | LASV entry inh | HCV inh
Cc1cc(NC(=O)c2ccco2)ccc1NC(=O)Cc1cccs1 | 32* | 60% | 24% | 20* | 13% | -13%
Cc1c(C(=O)Nc2c(N)nc(SCC(=O)NCC3CCCO3)[nH]c2=O)cccc1[N+](=O)[O-] (configuration not stated) | -23 | -2% | -2% | -2 | 8% | 25%
CCOC(=O)CNc1c(-c2ccc(O)cc2)nc2ccc(Cl)cn12 | 56 | 14% | 11% | 23* | -23% | ?
O=Nc1c(-c2ccccc2)cc2ccccn12 | 130* | 40% | nt | 48* | nt | -24%
COc1cccc(C(=O)N/N=C/c2ccc(Oc3ccc([N+](=O)[O-])cn3)c(OC)c2)c1 | 42 | -15% | ? | 16 | -22% | 10µM*
Cc1ccc(C(=O)OCC(=O)NC2CCCC2)cc1 | 75* | 41% | nt | 32* | nt | 16%
Cc1cc(C)cc(N2C(=O)NC(=O)/C(=C\c3cccn3-c3ccccc3)C2=O)c1 | -4 | 35µM* | ? | 14* | ? | ?
COc1cccc(-c2nc(NCc3cnc(C)cn3)c3ccccc3n2)c1 | nt | 29% | nt | nt | nt | nt
Cc1ccc(CSCC(=O)Nc2ccc(F)cc2)cc1 | 11 | 27% | 19% | -2 | 8% | 9%
O=C(Cc1ccccc1)Nc1ccc(N2CCCCC2)cc1 | 83* | 40% | -14% | 31* | -11% | -22%
CCOc1ccc(CNC(=O)c2sc3nc(C)cc(C)c3c2-n2cccc2)cc1 | nt | 8% | -15%[46.1 µM] | nt | 4%[46.1 µM] | nt
COc1cccc(C(=O)Nc2nc3ccccc3s2)c1 | 57* | -9% | nt | 35* | nt | -6%
O=C(COC(=O)c1cc(S(=O)(=O)N2CCCC2)ccc1O)Nc1ccc(F)cc1F | nt | -2% | 23% | nt | 14% | -9%
COc1ccc(CC(=O)Nc2ccc(C)c(S(=O)(=O)N3CCCCCC3)c2)cc1 | nt | -20% | nt | nt | nt | ?
Oc1ccc(Br)cc1-c1nc2cnccn2c1NC1CCCC1 | -12 | ? | ? | -3 | -9% | 11µM*
CCc1ccc(C(=O)CSc2nc(C)cc(=O)[nH]2)cc1 | 49* | 4% | 22%[46.1 µM] | 32* | 12%[46.1 µM] | -1%
CCOc1ccc2c(c1)c(=O)c(S(=O)(=O)c1ccc(CC)cc1)cn2Cc1cccc(Cl)c1 | nt | -1% | 10%[46.1 µM] | nt | -14%[46.1 µM] | nt
CCc1cccc(NC(=S)N2CCC(c3ccccc3)C2)c1 (configuration not stated) | 74* | 17% | ? | 65* | ? | -17%
Cc1ccc(C(C)C)cc1OCC(=O)NC1CCCCCCC1 | nt | -8% | ? | nt | ? | ?
COc1cccc(C(=O)Nc2cnn(C(C)C)c2)c1 | 94* | 68% | -4% | 32* | -3% | 7%
COc1cccc2cc(C(=O)N3CCCc4ccccc43)oc12 | -22 | -16% | nt | -4 | nt | -5%
COc1ccccc1C/C(N)=N/OC(=O)c1cccc([N+](=O)[O-])c1C | 21 | -14% | ? | 15* | ? | 10µM*
CCNc1ncc2nc(-c3cc(F)cc(F)c3)c(=O)n(-c3ccc(OC)cc3)c2n1 | nt | -2% | nt | nt | nt | nt
